Assay [1] can be described thus: NCI Yeast Anticancer Drug Screen. Data for the rad50 strain (AID 155).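 Note: 0% = growth of vehicle-only cultures of the same strain.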 The settings on record: S. cerevisiae rad50 strain growth inhibition, active compounds read high. Summed up:
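Inhibition values express reduced yeast growth in compound-treated cultures relative to vehicle-treated controls.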

A short description of assay [2]: NCI Yeast Anticancer Drug Screen. Data for the mec2-1 strain (AID 157). The settings on record: S. cerevisiae mec2-1 strain, active compounds read high. Summed up:
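Each compound was tested on mec2-1 yeast, a strain altered in DNA damage repair or cell cycle control. Growth inhibition is reported relative to vehicle.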

Assay [3] is described as follows: NCI Yeast Anticancer Drug Screen. Data for the sgs1 mgt1 strain (AID 161).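 Note: 0% = growth of cultures given vehicle only.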 The settings on record: S. cerevisiae sgs1 mgt1 strain, active compounds read high. Summed up: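 Inhibition of yeast growth, normalised to vehicle-treated controls, is reported for a strain bearing genetic alterations in DNA damage repair.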
A short description of assay [4]: NCI Yeast Anticancer Drug Screen. Data for the cln2 rad14 strain (AID 165).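 Note: 0% = growth equal to vehicle treated cultures.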 The settings on record: S. cerevisiae cln2 rad14 strain, active compounds read high. Summed up:
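Test compounds were added to cln2 rad14 yeast cultures; inhibition of growth was then determined by comparison with vehicle treatment.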

Assay [5] in a line: NCI Yeast Anticancer Drug Screen. Data for the bub3 strain (AID 167). The settings on record: S. cerevisiae bub3 mutant strain, active compounds read high. Summed up:
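Steps: expose the mutant yeast strain to compound; grow alongside vehicle-treated cultures; measure growth; express inhibition against the vehicle cultures.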

A short description of assay [6]: NCI Yeast Anticancer Drug Screen. Data for the mlh1 rad18 strain (AID 175). The following applies: S. cerevisiae mlh1 rad18 strain growth inhibition, active compounds read high. The gist of the method:
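Inhibition values reflect reduced growth of mutant yeast versus vehicle-treated controls following compound exposure; the mutations affect DNA damage repair.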

The mark [7] stands for this setting: at 5.0 µM (retest, dose inferred, filed as 0.5).
The mark [8] stands for this setting: at 50.0 µM (retest, dose inferred, filed as 5.0).

SMILES strings stand for the structures. The panel holds about 79,000 compounds, 15% with a hit somewhere; the sample as a whole holds those more often. Unmarked numbers belong to inactive results. Active and inactive are the calls of the source. Cut-off read from the data, not from the text of the source: active = growth inhibition above about 70%; inactive = the rest.

For the compound `CC(C)C(=O)c1ccc2ccccc2c1O`, the growth inhibition in assay [1] (setting [7]) was -1%; in assay [1] (setting [8]), 1%; in assay [1] (at 50.0 µM), 21.4%; in assay [2] (setting [7]) it was 2%; in assay [2] (setting [8]), -1%; in assay [2] (at 50.0 µM), -9.8%. Also, the growth inhibition in assay [3] (setting [7]) is -13%; in assay [3] (setting [8]), -8%; in assay [3] (at 50.0 µM) it was 4.35%; in assay [4] (setting [7]), 3%; in assay [4] (setting [8]), 0%; in assay [4] (at 50.0 µM), 12.2%. In addition, the growth inhibition in assay [5] (setting [7]) is 5%; in assay [5] (setting [8]), 6%; in assay [5] (at 50.0 µM), 0.5%; in assay [6] (setting [7]), -1%; in assay [6] (setting [8]), 1%; in assay [6] (at 50.0 µM) it was 1.05%.
For `CCCCCCCCCC(=O)CC(=O)c1ccc(O)cc1O`, the growth inhibition is 33% in assay [1] (setting [7]); 96% (active) in assay [1] (setting [8]); 86.5% (active) in assay [1] (at 50.0 µM); 27% in assay [2] (setting [7]); 97% (active) in assay [2] (setting [8]); 89.5% (active) in assay [2] (at 50.0 µM). Further, the growth inhibition was 50% in assay [3] (setting [7]); 98% (active) in assay [3] (setting [8]); 89.7% (active) in assay [3] (at 50.0 µM); 37% in assay [4] (setting [7]); 97% (active) in assay [4] (setting [8]); 88.6% (active) in assay [4] (at 50.0 µM). Also, the growth inhibition in assay [5] (setting [7]) was 39%; in assay [5] (setting [8]), 98% (active); in assay [5] (at 50.0 µM), 89.2% (active); in assay [6] (setting [7]), 48%; in assay [6] (setting [8]) it was 97% (active); in assay [6] (at 50.0 µM), 87.5% (active).
In the case of `CCOC(=O)CNC(=O)CNC(=O)CNC(c1ccccc1)(c1ccccc1)c1ccccc1`, the growth inhibition in assay [1] (setting [7]) is -8%; in assay [1] (setting [8]), 56%; in assay [1] (at 50.0 µM), 66.5%; in assay [2] (setting [7]), 41%; in assay [2] (setting [8]), 69%; in assay [2] (at 50.0 µM), 60.3%. The growth inhibition in assay [3] (setting [7]) is -13%; in assay [3] (setting [8]) it was 81% (active); in assay [3] (at 50.0 µM), 55.1%; in assay [4] (setting [7]), -10%; in assay [4] (setting [8]) it was 26%; in assay [4] (at 50.0 µM), 68.8%. Also, the growth inhibition in assay [5] (setting [7]) was -1%; in assay [5] (setting [8]), 61%; in assay [5] (at 50.0 µM) it was 38.4%; in assay [6] (setting [7]) it was 15%; in assay [6] (setting [8]), 83% (active); in assay [6] (at 50.0 µM), 63.7%.
Regarding `CC(=O)Oc1ccc(N=[N+]([O-])c2ccc(OC(C)=O)cc2)cc1`, the growth inhibition in assay [1] (setting [7]) is 5%; in assay [1] (setting [8]) it was 12%; in assay [1] (at 50.0 µM), 1.95%; in assay [2] (setting [7]), 13%; in assay [2] (setting [8]), 40%; in assay [2] (at 50.0 µM) it was -2.6%. Besides, the growth inhibition in assay [3] (setting [7]) was 2%; in assay [3] (setting [8]), 19%; in assay [3] (at 50.0 µM) it was 45.6%; in assay [4] (setting [7]), 10%; in assay [4] (setting [8]), 23%; in assay [4] (at 50.0 µM) it was 18.4%. For the same compound, the growth inhibition in assay [5] (setting [7]) is -4%; in assay [5] (setting [8]) it was 2%; in assay [5] (at 50.0 µM), 14.7%; in assay [6] (setting [7]), -1%; in assay [6] (setting [8]), 5%; in assay [6] (at 50.0 µM), -13%.
With `CC1C(C(=O)O)CC([N+](=O)[O-])C(Cl)C1[N+](=O)[O-]` (configuration not stated), the growth inhibition in assay [1] (setting [7]) is 13%; in assay [1] (setting [8]), 60%; in assay [1] (at 50.0 µM) it was 20.9%; in assay [2] (setting [7]) it was -1%; in assay [2] (setting [8]) it was 83% (active); in assay [2] (at 50.0 µM), 87.4% (active). Moreover, the growth inhibition in assay [3] (setting [7]) is -5%; in assay [3] (setting [8]), 26%; in assay [3] (at 50.0 µM), 82.1% (active); in assay [4] (setting [7]) it was 15%; in assay [4] (setting [8]), 44%; in assay [4] (at 50.0 µM), 35.4%. Besides, the growth inhibition is 11% in assay [5] (setting [7]); 88% (active) in assay [5] (setting [8]); 74.7% (active) in assay [5] (at 50.0 µM); 9% in assay [6] (setting [7]); 93% (active) in assay [6] (setting [8]); 54.6% in assay [6] (at 50.0 µM).
On to `COc1cc(C(=O)C=[N+]=[N-])c([N+](=O)[O-])c(OC)c1OC`, for which the growth inhibition was 12% in assay [1] (setting [7]); 77% (active) in assay [1] (setting [8]); 63.2% in assay [1] (at 50.0 µM); 22% in assay [2] (setting [7]); 91% (active) in assay [2] (setting [8]); 90.8% (active) in assay [2] (at 50.0 µM). Moreover, the growth inhibition in assay [3] (setting [7]) is 19%; in assay [3] (setting [8]) it was 92% (active); in assay [3] (at 50.0 µM) it was 91.8% (active); in assay [4] (setting [7]), 11%; in assay [4] (setting [8]) it was 51%; in assay [4] (at 50.0 µM) it was 41.9%. The growth inhibition in assay [5] (setting [7]) was 9%; in assay [5] (setting [8]), 67%; in assay [5] (at 50.0 µM) it was 93.2% (active); in assay [6] (setting [7]) it was 8%; in assay [6] (setting [8]), 89% (active); in assay [6] (at 50.0 µM), 94.4% (active).
As to `C=CCOC(=O)CC(O)C(=O)OCC=C` (configuration not stated), the growth inhibition in assay [1] (setting [7]) is -5%; in assay [1] (setting [8]), 7%; in assay [1] (at 50.0 µM), 0.95%; in assay [2] (setting [7]), 4%; in assay [2] (setting [8]), -2%; in assay [2] (at 50.0 µM) it was -12.7%. Moreover, the growth inhibition in assay [3] (setting [7]) was -1%; in assay [3] (setting [8]) it was 3%; in assay [3] (at 50.0 µM) it was -29.6%; in assay [4] (setting [7]) it was 1%; in assay [4] (setting [8]), -9%; in assay [4] (at 50.0 µM) it was 13.8%. Further, the growth inhibition in assay [5] (setting [7]) was 0%; in assay [5] (setting [8]), -8%; in assay [5] (at 50.0 µM), 7.85%; in assay [6] (setting [7]) it was -5%; in assay [6] (setting [8]), 13%; in assay [6] (at 50.0 µM), -2.45%.
With `OC(COc1ccc(Cl)cc1)COc1ccc(Cl)cc1`, the growth inhibition is 0% in assay [1] (setting [7]); 92% (active) in assay [1] (setting [8]); 98.4% (active) in assay [1] (at 50.0 µM); -3% in assay [2] (setting [7]); 91% (active) in assay [2] (setting [8]); 99.4% (active) in assay [2] (at 50.0 µM). Moreover, the growth inhibition in assay [3] (setting [7]) is -3%; in assay [3] (setting [8]), 86% (active); in assay [3] (at 50.0 µM) it was 99.4% (active); in assay [4] (setting [7]), -19%; in assay [4] (setting [8]) it was 86% (active); in assay [4] (at 50.0 µM) it was 99% (active). Also, the growth inhibition in assay [5] (setting [7]) was -8%; in assay [5] (setting [8]) it was 92% (active); in assay [5] (at 50.0 µM) it was 99.5% (active); in assay [6] (setting [7]), 0%; in assay [6] (setting [8]), 93% (active); in assay [6] (at 50.0 µM), 99.3% (active).
For `CCCCN(CCCC)CC(O)c1cc(-c2ccc(Cl)cc2)nc2c(Cl)cccc12` (configuration not stated), the growth inhibition in assay [1] (setting [7]) was 1%; in assay [1] (setting [8]), 6%; in assay [1] (at 50.0 µM) it was 99% (active); in assay [2] (setting [7]) it was -2%; in assay [2] (setting [8]), 1%; in assay [2] (at 50.0 µM) it was 99.5% (active). Further, the growth inhibition in assay [3] (setting [7]) is 1%; in assay [3] (setting [8]), 12%; in assay [3] (at 50.0 µM) it was 99.2% (active); in assay [4] (setting [7]) it was -3%; in assay [4] (setting [8]), -13%; in assay [4] (at 50.0 µM) it was 98.5% (active). The growth inhibition is -4% in assay [5] (setting [7]); 0% in assay [5] (setting [8]); 98.8% (active) in assay [5] (at 50.0 µM); -3% in assay [6] (setting [7]); -4% in assay [6] (setting [8]); 99.3% (active) in assay [6] (at 50.0 µM).

Values taken from PubChem BioAssay (NCI).
